Results as given in PubChem BioAssay (NCATS).
Records with an inconclusive call do not appear. Where a call stands in place of a potency, no number is given. A number with no mark means an inactive call. Activity calls are given as the source filed them. Unless noted, calls come from the whole dose curve; as a rule, active = well fitted curve in the direction sought with a large enough effect; inconclusive = small, poorly fitted or top-dose-only effect, or another doubt; inactive = no such curve, though single readings can be large; an effect the other way counts as inactive or inconclusive.

Columns and labels:
[1] = qHTS for Inhibitors of Plasmodium falciparum (DD2) proliferation (AID 504314);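 note: parasite DNA measured by SYBR Green fluorescence after red cell lysis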
Outline: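 P. falciparum Dd2 is grown in erythrocytes with test compound for 72 h at 37C under 5% CO2. Growth is scored by SYBR Green I fluorescence after detergent lysis, relative to artemisinin (0.29 uM) and DMSO controls.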

[2] = qHTS for Inhibitors of Plasmodium falciparum (GB4) proliferation (AID 504315); note: nearly all actives have a fitted effect of over 50% in size
Outline: (§1)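 Parasite growth measured as SYBR Green DNA fluorescence (ex 485, em 535 nm) after overnight lysis following 72 h culture at 37 °C, 0.3% parasitemia, 2.5% hematocrit. Values normalized against DMSO and 0.29 uM artemisinin controls, with plate-stack correction.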

[3] = qHTS for Inhibitors of Plasmodium falciparum (7G8) proliferation (AID 504316); note: nearly all actives have a fitted effect of over 65% in size
Outline: as §1

[4] = qHTS for Inhibitors of Plasmodium falciparum (CP250) proliferation (AID 504320)
Outline: as §1

[5] = molecular target: Rap guanine nucleotide exchange factor 3 (Homo sapiens) (UniProt O95398); assay: Confirmatory qHTS for antagonist of cAMP-regulated guanine nucleotide exchange factor 3 (EPAC1) (AID 1645880); details: EPAC1 Rap1B-BODIPY-GDP exchange, fluorescence; activity, negative = inhibition: at 115 µM (top of the series); note: nearly all actives have a fitted effect of over 55% in size; note: potency is the fitted concentration of half-maximal effect
Sequence of Rap guanine nucleotide exchange factor 3 (Homo sapiens) (O95398 whole entry, looked up): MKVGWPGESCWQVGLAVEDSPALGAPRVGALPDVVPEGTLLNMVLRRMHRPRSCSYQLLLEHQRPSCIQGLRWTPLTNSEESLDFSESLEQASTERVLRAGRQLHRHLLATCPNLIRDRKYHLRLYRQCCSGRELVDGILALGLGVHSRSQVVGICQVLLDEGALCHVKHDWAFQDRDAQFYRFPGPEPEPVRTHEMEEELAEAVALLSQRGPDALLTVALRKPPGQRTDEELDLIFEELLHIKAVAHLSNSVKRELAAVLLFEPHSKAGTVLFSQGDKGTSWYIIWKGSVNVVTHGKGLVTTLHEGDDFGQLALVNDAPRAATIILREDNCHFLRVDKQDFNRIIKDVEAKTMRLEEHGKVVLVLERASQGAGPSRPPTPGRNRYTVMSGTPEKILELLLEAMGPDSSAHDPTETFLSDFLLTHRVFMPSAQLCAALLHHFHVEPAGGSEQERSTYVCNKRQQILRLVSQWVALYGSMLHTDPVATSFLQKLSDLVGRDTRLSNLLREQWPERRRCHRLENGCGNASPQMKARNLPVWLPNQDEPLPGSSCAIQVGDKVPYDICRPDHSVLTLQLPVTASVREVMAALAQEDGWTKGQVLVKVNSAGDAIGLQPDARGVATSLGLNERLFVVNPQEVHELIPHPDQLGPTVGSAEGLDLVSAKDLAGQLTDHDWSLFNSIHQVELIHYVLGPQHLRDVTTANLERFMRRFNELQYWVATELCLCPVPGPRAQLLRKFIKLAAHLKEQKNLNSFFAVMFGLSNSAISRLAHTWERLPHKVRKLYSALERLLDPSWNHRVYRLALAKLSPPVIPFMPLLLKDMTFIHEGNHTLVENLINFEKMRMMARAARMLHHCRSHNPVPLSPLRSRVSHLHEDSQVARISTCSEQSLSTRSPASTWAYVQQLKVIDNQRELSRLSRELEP
Outline: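 Released BODIPY-GDP fluoresces less than Rap1-bound BODIPY-GDP; the signal is followed at 480/540 nm at 5-min intervals over 30 min, after 5 min at room temperature. Reactions contain 100 nM EPAC1, 250 nM RAP1B-BODIPY-GDP and 50 uM GDP; results are normalized to ATA and DMSO.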

[6] = molecular target: Rap guanine nucleotide exchange factor 3 (Homo sapiens) (UniProt O95398); assay: Confirmatory qHTS for agonist of cAMP-regulated guanine nucleotide exchange factor 3 (EPAC1) (AID 1645881); note: nearly all actives have a fitted effect of over 75% in size; note: potency is the fitted concentration of half-maximal effect;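 for activation: EPAC1 catalysed release of BODIPY-GDP from Rap1B seen as fluorescence loss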
[7] = molecular target: Rap guanine nucleotide exchange factor 4 (Homo sapiens) (UniProt Q8WZA2); assay: Confirmatory qHTS for agonist of cAMP-regulated guanine nucleotide exchange factor 4 (EPAC2) (AID 1645884);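 note: nucleotide exchange releases bodipy-GDP from Rap1 and this lowers its fluorescence; nearly all actives have a fitted effect of over 65% in size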; note: potency is the fitted concentration of half-maximal effect
Sequence of Rap guanine nucleotide exchange factor 4 (Homo sapiens) (Q8WZA2 whole entry, looked up): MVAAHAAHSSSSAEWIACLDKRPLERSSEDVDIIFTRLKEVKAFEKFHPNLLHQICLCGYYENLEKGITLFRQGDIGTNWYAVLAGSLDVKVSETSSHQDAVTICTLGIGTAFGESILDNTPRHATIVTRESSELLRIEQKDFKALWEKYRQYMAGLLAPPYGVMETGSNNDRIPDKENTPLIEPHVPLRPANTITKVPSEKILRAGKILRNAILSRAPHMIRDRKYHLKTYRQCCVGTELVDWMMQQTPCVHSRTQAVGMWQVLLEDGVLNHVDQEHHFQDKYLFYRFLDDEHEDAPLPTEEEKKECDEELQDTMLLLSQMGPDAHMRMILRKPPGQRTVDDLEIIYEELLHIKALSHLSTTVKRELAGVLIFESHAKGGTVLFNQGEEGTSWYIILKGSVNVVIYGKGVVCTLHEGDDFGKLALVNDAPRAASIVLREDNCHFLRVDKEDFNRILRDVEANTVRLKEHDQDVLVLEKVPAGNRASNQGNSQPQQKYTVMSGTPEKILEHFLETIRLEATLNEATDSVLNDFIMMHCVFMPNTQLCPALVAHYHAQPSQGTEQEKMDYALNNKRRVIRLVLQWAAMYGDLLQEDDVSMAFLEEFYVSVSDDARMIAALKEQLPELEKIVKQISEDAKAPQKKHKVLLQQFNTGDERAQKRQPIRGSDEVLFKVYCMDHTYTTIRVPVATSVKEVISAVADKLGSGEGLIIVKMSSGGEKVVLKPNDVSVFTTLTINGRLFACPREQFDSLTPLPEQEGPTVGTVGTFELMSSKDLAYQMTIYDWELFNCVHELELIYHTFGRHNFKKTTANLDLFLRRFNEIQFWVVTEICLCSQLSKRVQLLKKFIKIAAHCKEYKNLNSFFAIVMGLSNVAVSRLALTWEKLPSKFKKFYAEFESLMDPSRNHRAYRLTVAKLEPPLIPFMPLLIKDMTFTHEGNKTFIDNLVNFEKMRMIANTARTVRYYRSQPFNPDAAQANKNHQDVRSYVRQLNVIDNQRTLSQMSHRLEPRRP

[8] = molecular target: Rap guanine nucleotide exchange factor 4 (Homo sapiens) (UniProt Q8WZA2); assay: Confirmatory qHTS for antagonist of cAMP-regulated guanine nucleotide exchange factor 4 (EPAC2) (AID 1645885); note: nearly all actives have a fitted effect of over 25% in size; note: potency is the fitted concentration of half-maximal effect
[9] = molecular target: Rap guanine nucleotide exchange factor 3 (Homo sapiens) (UniProt O95398); assay: Counterscreen qHTS for antagonist of cAMP-regulated guanine nucleotide exchange factor 3 (EPAC1) (AID 1645888)
Outline: (§2)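 Rap1B–BODIPY-GDP (250 nM) with 50 uM GDP; compounds pin-transferred to 9.74 nM–152 uM final (activator) or from 7.32 nM upwards (inhibitor). Fluorescence Ex/Em 480/540 nm read at 5 and 30 min, then after adding cAMP or buffer, at room temperature.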

[10] = molecular target: Rap guanine nucleotide exchange factor 3 (Homo sapiens) (UniProt O95398); assay: Counterscreen qHTS for agonist of cAMP-regulated guanine nucleotide exchange factor 3 (EPAC1) (AID 1645889); note: nearly all actives have a fitted effect of over 40% in size; note: potency is the fitted concentration of half-maximal effect
Outline: as §2

[11] = AP1 Signaling Pathway (AID 357; active = well fitted curve in either direction with a large enough effect, not every such curve was filed as active;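 note: ME-180 reporter cells stimulated with EGF at its EC50 level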); details: ME-180 (cervical carcinoma) AP-1-bla reporter, EGF-induced, beta-lactamase ratio, 5 h; at 7.69 µM (top of the series) unless noted
Outline: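 Titration-series screen for positive or negative modulators of EC50 EGF-induced signaling in ME-180 cells carrying an AP-1-driven beta-lactamase reporter. After 5 hours at 37 degrees Celsius, CCF4 460nm/530nm emission ratio gave %Activity; AC50 values derived.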

[12] = NFAT Signaling Pathway (AID 444; active = well fitted curve in either direction with a large enough effect, not every such curve was filed as active;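 note: carbachol stimulus at about its EC50 of 1 µM final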); details: Jurkat NFAT-bla M1, carbachol, beta-lactamase ratio, 5 h; at 7.69 µM (top of the series) unless noted
Outline: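 Jurkat cells with NFAT-driven β-lactamase reporter and co-expressed M1 receptor, stimulated with carbachol (final 1 uM, ~EC50), compound titration, 5 h at 37 °C. CCF4 loaded 1 h at RT; 460/530 nm ratio gave %activity and AC50.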

[13] = Stat Signaling Pathway (AID 446; active = well fitted curve in either direction with a large enough effect, not every such curve was filed as active;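 note: ME-180 cervical cancer cells given 40 pM IL-6 alongside compound; SIE-controlled beta-lactamase reporter measured as 460/530 nm FRET emission ratio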)
Outline: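 Compound effects on IL-6-induced STAT reporter activity were measured in ME-180 cells. After overnight culture, cells were co-treated with 40 pM IL-6 for 5 hrs before beta-lactamase substrate loading at room temperature.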

[14] = molecular target: Tumor susceptibility gene 101 protein (Homo sapiens) (UniProt Q99816); assay: qHTS Assay for Iinhibitors of HIV-1 Budding by Blocking the Interaction of PTAP/TSG101: Hit Validation (AID 651600); note: nearly all actives have a fitted effect of over 70% in size; note: potency is the fitted concentration of half-maximal effect
Sequence of Tumor susceptibility gene 101 protein (Homo sapiens) (Q99816 whole entry, looked up, the tested form may be a part): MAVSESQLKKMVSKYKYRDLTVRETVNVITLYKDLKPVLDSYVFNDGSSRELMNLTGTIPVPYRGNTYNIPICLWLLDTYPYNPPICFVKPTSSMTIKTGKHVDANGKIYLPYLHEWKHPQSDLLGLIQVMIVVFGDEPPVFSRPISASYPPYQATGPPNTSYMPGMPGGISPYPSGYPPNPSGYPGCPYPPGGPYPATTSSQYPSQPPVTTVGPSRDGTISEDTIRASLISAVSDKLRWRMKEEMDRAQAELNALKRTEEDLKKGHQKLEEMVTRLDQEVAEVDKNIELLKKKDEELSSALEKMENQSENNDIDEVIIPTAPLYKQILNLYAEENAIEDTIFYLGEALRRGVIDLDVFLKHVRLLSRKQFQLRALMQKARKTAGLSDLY
Outline: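 FITC-PTAP peptide (50 nM final) binding to Tsg101 binding domain (10 uM final) was measured by polarization after 20 min at r.t. with compounds, in 10 mM HEPES pH 7.5 buffer with 0.15 M NaCl and 0.01% Tween 20.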

[15] = qHTS for Inhibitors of Plasmodium falciparum (HB3) proliferation (AID 504318); note: nearly all actives have a fitted effect of over 60% in size
Outline: as §1

[16] = molecular target: Tyrosyl-DNA phosphodiesterase 1 (Homo sapiens) (UniProt Q9NUW8); assay: Confirmation Assay for Inhibitors of Tyrosyl-DNA Phosphodiesterase (TDP1) (AID 489007); details: recombinant human TDP1 enzymatic activity, dose-response; note: potency is the fitted concentration of half-maximal effect; nearly all actives have a fitted effect of over 40% in size
Sequence of Tyrosyl-DNA phosphodiesterase 1 (Homo sapiens) (Q9NUW8 whole entry, looked up): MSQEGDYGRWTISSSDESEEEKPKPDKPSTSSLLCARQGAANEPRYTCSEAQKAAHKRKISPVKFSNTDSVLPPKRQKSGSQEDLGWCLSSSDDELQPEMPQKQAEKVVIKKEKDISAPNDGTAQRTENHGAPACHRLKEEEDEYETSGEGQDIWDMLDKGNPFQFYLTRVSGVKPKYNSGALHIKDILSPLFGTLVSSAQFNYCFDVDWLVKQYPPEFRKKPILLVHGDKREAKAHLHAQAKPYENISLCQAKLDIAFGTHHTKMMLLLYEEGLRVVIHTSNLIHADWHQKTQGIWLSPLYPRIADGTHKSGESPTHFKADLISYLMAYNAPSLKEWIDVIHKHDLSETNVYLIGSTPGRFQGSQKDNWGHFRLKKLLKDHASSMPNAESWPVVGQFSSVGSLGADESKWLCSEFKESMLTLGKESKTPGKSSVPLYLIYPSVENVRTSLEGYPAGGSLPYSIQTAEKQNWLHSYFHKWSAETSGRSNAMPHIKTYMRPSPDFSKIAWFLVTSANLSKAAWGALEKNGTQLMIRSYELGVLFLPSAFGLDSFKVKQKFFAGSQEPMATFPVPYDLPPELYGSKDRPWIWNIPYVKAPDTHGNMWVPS
Outline: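 Loss of AlphaScreen signal reports Tdp1 cleavage of a dual-labelled DNA substrate. Conditions: 1 nM E. coli-derived enzyme, 15 nM substrate, 15 min compound preincubation, 5 min reaction, 10 min bead incubation, all at room temperature.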

[17] = qHTS for Inhibitors of the vitamin D receptor (VDR): Hit Validation using a Texas Red Assay (AID 602201)
Outline: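 Fluorescence polarization with 1.5 uM VDR-LBD, LG19078 and 7 nM Texas Red (final). After 2 hours at ambient temperature, read at Ex 595 nm/Em 615 nm.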

COc1ccc2c(c1)O[C@H](c1ccc3c(c1)OCO3)[C@@H](O)C2=O
outcome [1]: inactive | outcome [2]: inactive | outcome [3]: inactive | outcome [4]: inactive | Potency [5]: inactive | Potency [6]: inactive | activation [7]: 6.45% [at 17.1 µM, percent relative to cAMP agonist control] | Potency [8]: inactive | activity change, negative = inhibition [9]: -0.524% [at 30.8 µM] | activation [10]: 17% [at 30.8 µM]

COCCn1c(N)c(C(=O)NCC2CCCO2)c2nc3ccccc3nc21 (stereo unspecified)
activity change, negative = inhibition [11]: -8.13% [at 17.2 µM] | activity change, negative = inhibition [12]: 8.7% [at 17.2 µM] | outcome [13]: inactive | Potency [5]: inactive | Potency [6]: inactive | Potency [7]: inactive | Potency [8]: inactive | Potency [9]: inactive

O=C(OCCN1C(=O)c2cccc3c(N4CCOCC4)ccc(c23)C1=O)c1cccc(Cl)c1
Potency [14]: inactive | Potency [5]: inactive | Potency [6]: 89.1 µM (active) | Potency [7]: 100 µM (active) | Potency [8]: 75.7 µM (active) | Potency [9]: inactive | Potency [10]: 3.16 µM (active)

COC(=O)C1=C(C(=O)OC)[C@@H]2N(Cc3ccccc3)c3ccccc3[C@@]23C[C@@H](C(=O)OC)N=C3N1
outcome [1]: inactive | outcome [2]: inactive | outcome [3]: inactive | outcome [15]: inactive | outcome [4]: inactive | Potency [5]: inactive | Potency [6]: inactive | activation [7]: 0% [at 17.1 µM, percent relative to cAMP agonist control] | Potency [8]: inactive | activity change, negative = inhibition [9]: 17% [at 30.8 µM]

CSC1=NSC2=NC(=O)/C(=C/c3coc4ccccc4c3=O)C(=N)N12
Potency [14]: 18.3 µM (active) | Potency [5]: inactive | Potency [6]: 89.1 µM (active) | Potency [7]: 100 µM (active) | Potency [8]: inactive | Potency [9]: inactive | Potency [10]: 39.8 µM (active)

O=[N+]([O-])c1ccc(Sc2cccc[n+]2[O-])c2nonc12
Potency [14]: 18.3 µM (active) | Potency [5]: 31.6 µM (active) | Potency [6]: inactive | activation [7]: 3.05% [at 17.1 µM, percent relative to cAMP agonist control] | Potency [8]: inactive | activity change, negative = inhibition [9]: -8.92% [at 30.8 µM] | activation [10]: 9.42% [at 30.8 µM]

Cc1cccc(N2C(=O)c3cccc4c(N(C)CCO)ccc(c34)C2=O)c1
Potency [14]: 3.66 µM (active) | Potency [5]: inactive | Potency [6]: 89.1 µM (active) | Potency [7]: 100 µM (active) | Potency [8]: inactive | Potency [9]: inactive | Potency [10]: 39.8 µM (active)

COc1ccc(CNC(=O)C(C#N)c2nc3ccccc3nc2N2CCCC2)cc1 (stereo unspecified)
Potency [14]: 9.19 µM (active) | Potency [5]: inactive | Potency [6]: inactive | Potency [7]: inactive | Potency [8]: inactive | Potency [9]: inactive | Potency [10]: inactive

Fc1ccc(N2N=C(c3cccs3)CC2c2ccccc2)cc1 (stereo unspecified)
Potency [16]: 28.2 µM (active) | Potency [5]: inactive | Potency [6]: inactive | Potency [7]: inactive | Potency [8]: inactive | Potency [9]: inactive

O=S(=O)(Nc1cc2nc3ccccc3nc2n1Cc1ccccc1)c1ccc(Cl)cc1
Potency [17]: inactive | Potency [5]: 9.53 µM (active) | Potency [6]: inactive | Potency [7]: inactive | Potency [8]: 37.9 µM (active) | Potency [9]: inactive | Potency [10]: inactive
